Compounds without any hit were thinned out: in the full panel of roughly 79,000, 15% have a hit. Activity calls are given as the source filed them. Rule as the data show it: active = growth inhibition above about 70%; inactive = the rest.
Columns and labels:
[1] = NCI Yeast Anticancer Drug Screen. Data for the rad52 strain (AID 147);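 also: 0% = growth of vehicle-treated control cultures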; details: S. cerevisiae rad52 mutant growth inhibition, hits give high values
Method in brief: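 Read-out: growth inhibition versus vehicle-treated controls. Cells were a DNA repair-deficient yeast strain treated with compounds.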

[2] = NCI Yeast Anticancer Drug Screen. Data for the rad50EPP+ strain (AID 151);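 also: 0% = growth of vehicle-treated control cultures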; details: S. cerevisiae rad50 mutant strain, hits give high values
Method in brief: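 Growth inhibition read against vehicle controls in rad50EPP+ yeast, a strain altered in DNA damage repair, after compound exposure.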

[3] = NCI Yeast Anticancer Drug Screen. Data for the mgt1 strain (AID 153); details: S. cerevisiae mgt1 mutant growth inhibition, hits give high values
Method in brief: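 mgt1 yeast grown with test compound; read-out is growth inhibition versus vehicle-treated cultures.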

[4] = NCI Yeast Anticancer Drug Screen. Data for the rad50 strain (AID 155);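 also: 0% = growth of vehicle-only cultures of the same strain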; details: S. cerevisiae rad50 strain growth inhibition, hits give high values
Method in brief: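 Growth of the mutant yeast was measured after compound exposure and referenced to vehicle-treated cultures.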

[5] = NCI Yeast Anticancer Drug Screen. Data for the mec2-1 strain (AID 157); details: S. cerevisiae mec2-1 strain, hits give high values
Method in brief: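 Yeast mec2-1 mutant treated with compound. Readout: growth inhibition vs vehicle controls.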

[6] = NCI Yeast Anticancer Drug Screen. Data for the rad14 strain (AID 159);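 also: 0% = growth of vehicle-treated control cultures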; details: S. cerevisiae rad14 strain growth inhibition, hits give high values
Method in brief: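 Here, inhibition of yeast growth was measured after compound exposure, using a strain with a genetic defect in DNA damage repair and vehicle-treated cultures as the reference.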

[7] = NCI Yeast Anticancer Drug Screen. Data for the sgs1 mgt1 strain (AID 161);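 also: 0% = growth of cultures given vehicle only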; details: S. cerevisiae sgs1 mgt1 strain, hits give high values
Method in brief: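 Read-out: growth inhibition vs vehicle controls. Cells: mutant yeast strain deficient in DNA damage repair.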

[8] = NCI Yeast Anticancer Drug Screen. Data for the CLN2oe strain (AID 163);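 also: 0% = growth of vehicle-only control cultures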; details: S. cerevisiae CLN2oe strain, hits give high values
Method in brief: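 Read-out: yeast growth inhibition, expressed relative to vehicle-only controls. The strain bears an engineered cell-cycle alteration.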

[9] = NCI Yeast Anticancer Drug Screen. Data for the cln2 rad14 strain (AID 165);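 also: 0% = growth equal to vehicle treated cultures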; details: S. cerevisiae cln2 rad14 strain, hits give high values
Method in brief: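 cln2 rad14 yeast strain; compound exposure; growth inhibition read vs vehicle controls.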

[10] = NCI Yeast Anticancer Drug Screen. Data for the bub3 strain (AID 167); details: S. cerevisiae bub3 mutant strain, hits give high values
Method in brief: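 Whole-cell yeast assay. The mutant strain was incubated with compounds, and growth inhibition was determined by comparison with vehicle-treated cells.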

[11] = NCI Yeast Anticancer Drug Screen. Data for the wt2 strain (AID 169);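 also: 0% = growth of vehicle-treated yeast cultures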; details: S. cerevisiae wt2 strain growth inhibition, hits give high values
Method in brief: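 Read-out: growth inhibition versus vehicle-treated control cultures after compound exposure of the yeast strain.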

[12] = NCI Yeast Anticancer Drug Screen. Data for the mlh1 strain (AID 171);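 also: 0% = growth of vehicle-treated control cultures of the same strain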; details: S. cerevisiae mlh1 strain growth inhibition, hits give high values
Method in brief: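 Read-out: growth inhibition versus vehicle controls. Strain: engineered yeast with a defined DNA repair or cell cycle defect, compound-treated.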

[13] = NCI Yeast Anticancer Drug Screen. Data for the sgs1 strain (AID 173);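 also: 0% = growth of vehicle-only control cultures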; details: S. cerevisiae sgs1 mutant, hits give high values
Method in brief: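 Read-out: yeast growth inhibition relative to vehicle controls, following compound exposure of a strain with a defined DNA repair/cell cycle alteration.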

[14] = NCI Yeast Anticancer Drug Screen. Data for the mlh1 rad18 strain (AID 175); details: S. cerevisiae mlh1 rad18 strain growth inhibition, hits give high values
Method in brief: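 Yeast w/ defined DNA-repair lesions; compound exposure; growth vs vehicle controls → % inhibition.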

[15] = NCI Yeast Anticancer Drug Screen. Data for the rad18 strain (AID 177); details: S. cerevisiae rad18 mutant growth inhibition, hits give high values
Method in brief: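 Readout: growth inhibition vs vehicle controls. Cells: genetically altered yeast strain, DNA repair defect.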

[16] = at 5.0 µM (retest, dose inferred, filed as 0.5)
[17] = at 50.0 µM (retest, dose inferred, filed as 5.0)

Measured: growth inhibition

CCCCCCCCCCC(=O)Cl
active: [3]; at 100.0 µM 85% | [4]; [16] 100% | [4]; [17] 98% | [5]; [16] 100% | [5]; [17] 98% | [5]; at 100.0 µM 83% | [6]; at 100.0 µM 88% | [8]; at 100.0 µM 77% | [11]; at 100.0 µM 82% | [12]; at 100.0 µM 82% | [13]; at 100.0 µM 90% | [14]; [16] 100% | [14]; [17] 99% | [15]; at 100.0 µM 89%
inactive: [1]; at 1.2 µM 13% | [1]; at 3.7 µM 13% | [1]; at 11.0 µM 12% | [1]; at 33.0 µM 9% | [1]; at 100.0 µM 31% | [2]; at 1.2 µM 18% | [2]; at 3.7 µM 22% | [2]; at 11.0 µM 25% | [2]; at 33.0 µM 40% | [2]; at 100.0 µM 46% | [3]; at 1.2 µM -21% | [3]; at 3.7 µM -25% | [3]; at 11.0 µM -28% | [3]; at 33.0 µM -32% | [4]; at 1.2 µM 14% | [4]; at 3.7 µM 18% | [4]; at 11.0 µM 2% | [4]; at 33.0 µM 9% | [4]; at 50.0 µM 58.2% | [4]; at 100.0 µM 29% | [5]; at 1.2 µM -1% | [5]; at 3.7 µM 7% | [5]; at 11.0 µM -9% | [5]; at 33.0 µM -23% | [5]; at 50.0 µM 7.75% | [6]; at 1.2 µM -1% | [6]; at 3.7 µM -2% | [6]; at 11.0 µM -8% | [6]; at 33.0 µM 39% | [7]; [16] -18% | [7]; [17] 36% | [7]; at 50.0 µM 56.9% | [8]; at 1.2 µM -4% | [8]; at 3.7 µM -9% | [8]; at 11.0 µM -25% | [8]; at 33.0 µM -18% | [9]; [16] 36% | [9]; [17] 58% | [9]; at 50.0 µM 31.9% | [10]; at 1.2 µM -9% | [10]; at 3.7 µM -4% | [10]; [16] 16% | [10]; at 11.0 µM -34% | [10]; at 33.0 µM -33% | [10]; [17] 64% | [10]; at 50.0 µM 12.1% | [10]; at 100.0 µM 54% | [11]; at 1.2 µM 5% | [11]; at 3.7 µM 1% | [11]; at 11.0 µM -4% | [11]; at 33.0 µM -2% | [12]; at 1.2 µM 14% | [12]; at 3.7 µM 7% | [12]; at 11.0 µM 5% | [12]; at 33.0 µM 2% | [13]; at 1.2 µM 18% | [13]; at 3.7 µM 14% | [13]; at 11.0 µM 15% | [13]; at 33.0 µM 25% | [14]; at 50.0 µM -13.4% | [15]; at 1.2 µM 25% | [15]; at 3.7 µM 21% | [15]; at 11.0 µM 15% | [15]; at 33.0 µM 9%

S=C(N/N=C/c1ccccn1)Nc1ccc(Cl)cc1
active: [4]; [17] 95% | [5]; [16] 71% | [5]; [17] 95% | [6]; at 100.0 µM 80% | [7]; [17] 96% | [7]; at 50.0 µM 83.8% | [8]; at 100.0 µM 79% | [9]; [17] 90% | [9]; at 50.0 µM 71.9% | [10]; [17] 96% | [10]; at 50.0 µM 79.6% | [14]; [17] 95% | [14]; at 50.0 µM 78.8%
inactive: [1]; at 1.2 µM -5% | [1]; at 3.7 µM -5% | [1]; at 11.0 µM -3% | [1]; at 33.0 µM 15% | [1]; at 100.0 µM 59% | [2]; at 1.2 µM -3% | [2]; at 3.7 µM -3% | [2]; at 11.0 µM 1% | [2]; at 33.0 µM -6% | [2]; at 100.0 µM -12% | [3]; at 1.2 µM -7% | [3]; at 3.7 µM -7% | [3]; at 11.0 µM 9% | [3]; at 33.0 µM 16% | [3]; at 100.0 µM 59% | [4]; at 1.2 µM -5% | [4]; at 3.7 µM -7% | [4]; [16] -7% | [4]; at 11.0 µM -27% | [4]; at 33.0 µM 19% | [4]; at 50.0 µM 55.5% | [4]; at 100.0 µM 59% | [5]; at 1.2 µM -5% | [5]; at 3.7 µM -6% | [5]; at 11.0 µM -3% | [5]; at 33.0 µM 10% | [5]; at 50.0 µM 56.2% | [5]; at 100.0 µM 63% | [6]; at 1.2 µM -3% | [6]; at 3.7 µM 0% | [6]; at 11.0 µM 0% | [6]; at 33.0 µM 27% | [7]; [16] 27% | [8]; at 1.2 µM -3% | [8]; at 3.7 µM -14% | [8]; at 11.0 µM -12% | [8]; at 33.0 µM 11% | [9]; [16] 38% | [10]; at 1.2 µM -5% | [10]; at 3.7 µM 0% | [10]; [16] 19% | [10]; at 11.0 µM -2% | [10]; at 33.0 µM -3% | [10]; at 100.0 µM 49% | [11]; at 1.2 µM -6% | [11]; at 3.7 µM -6% | [11]; at 11.0 µM -4% | [11]; at 33.0 µM 9% | [11]; at 100.0 µM 39% | [12]; at 1.2 µM -5% | [12]; at 3.7 µM -9% | [12]; at 11.0 µM -5% | [12]; at 33.0 µM 12% | [12]; at 100.0 µM 51% | [13]; at 1.2 µM -5% | [13]; at 3.7 µM -4% | [13]; at 11.0 µM -2% | [13]; at 33.0 µM 22% | [13]; at 100.0 µM 66% | [14]; [16] 44% | [15]; at 1.2 µM -6% | [15]; at 3.7 µM -3% | [15]; at 11.0 µM -5% | [15]; at 33.0 µM 2% | [15]; at 100.0 µM 67%

Source: PubChem BioAssay (NCI)
